miR-21 reporter – qHTS Assay for Modulators of miRNAs and/orActivators of miR-21; HeLa miR-21 FLuc reporter, luciferase, 48 h; Potency, µM (series often up to 38.3 µM), inactives show at the highest dose activity change, positive = activation, hits mostly activators; 340,000 tested, under 10 active; AID 2288, 2010;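 also: % of control where 0% means no effect; miR-21 action dims this reporter so a rising signal means less miR-21 action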
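HeLa cells stably expressing CMV-driven firefly luciferase with a downstream miR-21 binding sequence, endogenously expressing miR-21, were treated with titrations (up to about 40uM final) for 48 hours at 37 degree Celsius. Luciferase luminescence was read after lysis.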
ALDH1A1 block – qHTS Assay for Inhibitors of Aldehyde Dehydrogenase 1 (ALDH1A1) | Purified ALDH1A1, NADH fluorescence, propionaldehyde substrate | hit rate 7.3% among 220,000 | Potency, µM (series often up to 75.3 µM), inactives show at the top dose activity, negative = inhibition, usual class: inhibitors; active = well fitted inhibition curve with a large enough effect, not every such curve was filed as active; inconclusive = small, poorly fitted or top-dose-only effect, or another doubt; inactive = no such curve, though single readings can be large or run the other way;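 also: potency is read from the fitted curve at half-maximal effect; plate controls were no enzyme wells and a reference inhibitor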
G9a block – qHTS Assay for Inhibitors of Histone Lysine Methyltransferase G9a | Histone-lysine N-methyltransferase EHMT2 (Homo sapiens), Q96KQ7 | Potency, µM (titrated, usually from 102 µM), without a hit: at the top dose activity, negative = inhibition, most hits filed as inhibitors | hit rate 8.8% among 350,000 | G9a H3K9 monomethylation, AlphaScreen, 2 h; also: potency is read from the fitted curve at half-maximal effect; % is scaled to controls: 0 for no effect and ±100 for the full control effect; nearly all actives have a fitted effect of over 75% in size
Target sequence (Q96KQ7 913-1193 limits assumed): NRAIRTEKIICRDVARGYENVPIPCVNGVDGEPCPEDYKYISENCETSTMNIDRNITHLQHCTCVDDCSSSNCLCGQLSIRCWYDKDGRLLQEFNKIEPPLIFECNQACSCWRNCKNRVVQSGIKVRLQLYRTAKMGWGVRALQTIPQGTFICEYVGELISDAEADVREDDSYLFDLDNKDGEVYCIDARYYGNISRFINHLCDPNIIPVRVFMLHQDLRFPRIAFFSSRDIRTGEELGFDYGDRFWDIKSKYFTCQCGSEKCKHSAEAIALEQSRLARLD
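Methyltransferase reactions run at room temperature for 2 h (20 nM enzyme, 500 nM biotin-H3K9 peptide, 20 uM SAM) after a 15 min compound preincubation; product detected by AlphaScreen beads and anti-H3K9me1 antibody.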
Lamin A splicing – qHTS Assay for Modulators of Lamin A Splicing | HeLa LMNA splicing GFP/RFP minigene ratio, 48 h | Potency, µM (titrated, usually from 46.1 µM), inactives show top-dose ratio change, negative = inhibition, usual class: inhibitors | hit rate 0.01% among 200,000 | AID 1487, 2009; active = well fitted inhibition curve with a large enough effect in the signal ratio, with a control signal flat, not every such curve was filed as active; inconclusive = small, poorly fitted or top-dose-only effect, or effect the other way, or a change in a side signal; the % refers to the signal ratio; also: potency is read from the fitted curve at half-maximal effect; % is scaled to controls: 0 for no effect and ±100 for the full control effect
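S3 HeLa cells stably expressing lamin A-EGFP splicing minigene plus DsRed2, 600 cells/well, 48 h compound exposure at 37C. Laser-scanning cytometry; analysed as GFP (500-530 nm)/RFP (575-640 nm) total intensity ratio; 0.5% DMSO vehicle.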
Sfp PPTase inh – qHTS Assay for Inhibitors of Bacillus subtilis Sfp phosphopantetheinyl transferase (PPTase). 4'-phosphopantetheinyl transferase ffp (Bacillus subtilis), Q9F4F7. Biochemical Sfp PPTase activity, qHTS. Potency, µM, without a hit: largest response in the series, negative = inhibition, most hits filed as inhibitors. hit rate 3.5% among 310,000. AID 1490, 2009;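 also: the enzyme is Sfp with the accession as filed and its product quenches rhodamine fluorescence; potency is read from the fitted curve at half-maximal effect; 0% = enzyme reaction without inhibitor and -100% = no enzyme wells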
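Reaction rates are the 30-min fluorescence difference (ex 525, em 598 nm) in wells containing 15 nM Sfp, 5 uM rhodamine-CoA and 12.5 uM BHQ-2-YbbR at pH 7.6 with 10 mM MgCl2.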
JMJD2E inh – qHTS Assay for Inhibitors of Human Jumonji Domain Containing 2E (JMJD2E). Lysine-specific demethylase 4E (Homo sapiens), B2RXH2. JMJD2E catalytic domain, FDH-coupled NADH fluorescence (FDH is formaldehyde dehydrogenase). Potency, µM (titrated, usually from 57.1 µM), inactives show at the top dose activity change, negative = inhibition, actives largely listed as inhibitors. hit rate 1.6% among 230,000. AID 2147, 2009; active = well fitted inhibition curve with a large enough effect, not every such curve was filed as active; inconclusive = small, poorly fitted or top-dose-only effect, or another doubt; inactive = no such curve, though single readings can be large or run the other way;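 also: potency is read from the fitted curve at half-maximal effect; 0% = wells with enzyme and -100% = buffer wells without enzyme; nearly all actives have a fitted effect of over 50% in size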
Target sequence (B2RXH2 1-337 limits assumed): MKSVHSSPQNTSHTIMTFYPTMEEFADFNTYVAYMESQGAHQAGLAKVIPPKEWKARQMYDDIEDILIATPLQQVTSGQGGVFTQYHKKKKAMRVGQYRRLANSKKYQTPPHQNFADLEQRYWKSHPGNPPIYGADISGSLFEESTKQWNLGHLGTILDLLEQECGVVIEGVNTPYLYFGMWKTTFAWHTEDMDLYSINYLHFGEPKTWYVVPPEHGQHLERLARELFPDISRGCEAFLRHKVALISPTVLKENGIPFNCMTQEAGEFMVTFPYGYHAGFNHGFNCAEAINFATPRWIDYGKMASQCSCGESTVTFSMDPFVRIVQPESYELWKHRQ
* = called active by the depositor; ! = a repeat was not active; [ ] = another dose, or the depositor's remark. The list is not random: actives were taken first. Their share in the collection is about 13%. Unless noted, calls follow the shape of the dose curve; as a rule, active = well fitted curve in the direction sought with a large enough effect; inconclusive = small, poorly fitted or top-dose-only effect, or another doubt; inactive = no such curve, though single readings can be large; an effect the other way counts as inactive or inconclusive.

`CC1(C(=O)OCC(=O)Nc2nc(-c3ccc(F)c(F)c3)cs2)CC1(Cl)Cl` (configuration not stated) gave miR-21 reporter 15% and Sfp PPTase inh 8%.
`Cc1ccccc1-c1cncnc1Nc1ccccc1` gave ALDH1A1 block 7%, G9a block 4%[0.501 µM], Lamin A splicing -7% and Sfp PPTase inh -9%.
`CCn1cc2nc(SCC(=O)Nc3ccc(OC)cc3OC)n(Cc3ccc(OC)cc3)c(=O)c2n1` gave miR-21 reporter 21%, G9a block 10% and Sfp PPTase inh -4%.
O=C(Nc1ccccc1-c1ccccc1)C1CCC1 was read as miR-21 reporter -17%, ALDH1A1 block 3.2µM*, G9a block -5%, Sfp PPTase inh 6% and JMJD2E inh -14%.
CCCCOc1ccc(N(CC(=O)NC2CCCCC2)C(=O)c2snc(C(N)=O)c2N)cc1 was read as miR-21 reporter 0%, G9a block 3% and Sfp PPTase inh -4%.
Cc1ccc(-n2c(SCC(=O)N3CCCc4ccccc43)nc3c([nH]c4ccccc43)c2=O)cc1 was read as miR-21 reporter -37%, G9a block -8%[59 µM] and Lamin A splicing 13%[46 µM].
COc1ccc(Cn2c(-c3ccco3)nc3oc4cc(OC)ccc4c(=O)c3c2=O)cc1 was read as miR-21 reporter -17%, ALDH1A1 block -1%, G9a block 50µM*, Lamin A splicing 6%, Sfp PPTase inh 5% and JMJD2E inh 3%.
COc1ccc(NC(=O)Cn2c(=O)n(Cc3ccccc3OC)c(=O)c3cccnc32)cc1Cl was read as miR-21 reporter 0% and G9a block 11%[59 µM].
`CCOc1ccc(/C(CCC(=O)O)=N/NC(=S)NC(C)C)cc1` gave miR-21 reporter -16%, ALDH1A1 block inconclusive, G9a block 22µM*, Sfp PPTase inh 35µM* and JMJD2E inh -2%.
For CC(Oc1cc2oc(=O)c3c(c2cc1Cl)CCC3)C(=O)NCCCn1ccnc1 (configuration not stated) the results were miR-21 reporter -3%, G9a block 12% and Sfp PPTase inh 15%.
For CCN(CC)CCN(C(=O)c1ccc2c(c1)CCCC2)c1nc2c(C)cccc2s1 the results were miR-21 reporter -2%, G9a block 35µM* and Sfp PPTase inh -18%.
`Cc1nn(-c2ccccc2)c2c1cc1c(=O)n(C)c(=O)nc-1n2-c1ccccc1F` gave miR-21 reporter -3%, G9a block 32µM*, Sfp PPTase inh 4% and JMJD2E inh inconclusive.
N#Cc1ccccc1CSc1nc(O)cc(=O)[nH]1 was read as miR-21 reporter -4%, ALDH1A1 block 18%, G9a block -4%[12.7 µM], Lamin A splicing -2%, Sfp PPTase inh 2% and JMJD2E inh -5%.
For COc1ccc(OCC(O)CNS(=O)(=O)c2cccc(Cl)c2)cc1 (configuration not stated) the results were miR-21 reporter 9%, ALDH1A1 block 10µM*, G9a block 3%, Sfp PPTase inh 8% and JMJD2E inh 3%.
Cc1ncoc1C(=O)Nc1ccc(Oc2ccccc2)cc1 was read as miR-21 reporter -20%, ALDH1A1 block -7%, G9a block 11%[59 µM], Lamin A splicing inconclusive, Sfp PPTase inh -28% and JMJD2E inh -3%.
For COc1cccc(CNC(=O)CCCCCn2c(=S)[nH]c3ccc(N4CCOCC4)cc3c2=O)c1 the results were miR-21 reporter -4%, ALDH1A1 block -11%, G9a block inconclusive, Lamin A splicing -3%, Sfp PPTase inh 79µM* and JMJD2E inh 5%.
COc1ccc(-c2nc(CSCC(=O)NCCc3ccc(OC)c(OC)c3)c(C)o2)cc1 was read as miR-21 reporter inconclusive and G9a block -26%[59 µM].
`CC(C)[C@@H](CC(=O)N[C@@H]1CCNC[C@H]1C(=O)N[C@H](CC(=O)N[C@@H](CCC(=O)O)CC(=O)O)Cc1ccccc1)NC(=O)C[C@H](Cc1c[nH]c2ccccc12)NC(=O)[C@@H]1CCCC[C@H]1N` gave ALDH1A1 block -2%, Sfp PPTase inh -16% and JMJD2E inh -4%.
For COc1ccccc1N1Cc2ccccc2C1 the results were miR-21 reporter -2%, ALDH1A1 block 8.9µM*, G9a block 10µM*, Lamin A splicing 2%, Sfp PPTase inh inconclusive and JMJD2E inh -23%.
COc1ccccc1CNC(=O)CCCn1c(=O)c2ccccc2n(Cc2ccccc2F)c1=O was read as miR-21 reporter -5% and G9a block 1%[59 µM].
`N#Cc1c(NC(=O)CS(=O)(=O)c2ccc(Cl)cc2)sc2c1CCCCC2` gave miR-21 reporter -3%, G9a block 4%[59 µM] and Lamin A splicing inconclusive.
Screening CCC(C)C(NC)C(=O)O (configuration not stated) returned ALDH1A1 block 4%, Lamin A splicing -4%, Sfp PPTase inh 12% and JMJD2E inh 8%.
For O=C(O)CC1Sc2nnc(COc3ccc(Cl)cc3)n2N=C1c1ccccc1 (configuration not stated) the results were miR-21 reporter 3%, G9a block 25µM* and Sfp PPTase inh -30%.
For CC1(C)CC(=O)C(C=Nc2ccc(NC3=C(C#N)C(=O)CC(C)(C)C3)cc2)=C(O)C1 the results were miR-21 reporter 1%, ALDH1A1 block 7.1µM*, G9a block 36%, Lamin A splicing 6%[46 µM], Sfp PPTase inh 8% and JMJD2E inh inconclusive.
For COc1ccccc1N1CCN(S(=O)(=O)c2c[nH]c(=O)[nH]c2=O)CC1 the results were G9a block 20µM*.
